Assay outcomes as filed in PubChem.
NOMO-1 viab = STK33 inhibitor candidate reducing NOMO-1 cell viability; NOMO-1 AML viability, CellTiter-Glo luminescence, 72 h; inhibition, % (test concentration not listed); hit rate 7.5% among 37,000; in the data active = inhibition above about 80%
Shh pathway inh = Sonic Hedgehog pathway inhibition | AID 2313 | inhibition, % (no concentration beside the values) | Shh-LIGHT2 Gli-luciferase reporter, 30 h | hit rate 2.1% among 22,000;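 active = mean inhibition across valid replicates above about 65%, limit read from the data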;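 note: pathway switched on by Shh-conditioned medium diluted 1 in 25 in low serum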
YB-1 expression = YB-1 expression inhibition; U2OS, qRT-PCR YB-1 vs CDIP delta delta Cp, 16 h; active compounds read high; zero = DMSO, each unit about twofold; hit rate 0.37% among 30,000; AID 434959; delta delta Cp (YB-1 minus CDIP) (no concentration beside the values);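 active = delta delta Cp rounded down to an integer at or above 3, about 3 SD of DMSO wells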;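 note: higher means less YB-1 transcript or more CDIP transcript relative to DMSO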
MITF inhib = blocks MITF activity; TRPM1 promoter luciferase, luminescence, 24 h; inhibition, % (concentration not given with the values); hit rate 0.28% among 37,000; in the data active = inhibition above about 85%;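 note: human melanocyte line stably carrying TRPM1 promoter luciferase reporter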
PD-1 reversal = activators reversing PD-1 mediated T-cell inhibition | primary human CD4 T cells, PD-L1 beads, CellTiter-Glo 96 h | activation, % (no concentration beside the values) | 29,000 tested, under 10 active | AID 2316; call rule not given here
Of the large screens only hits and unclear results are named; the others gave an inactive call. Sampled rows, rich in hits. Any-hit rate of the full collection: about 7.4%.

C[C@@H]1CN([C@@H](C)CO)C(=O)c2cccc(NC(=O)Nc3ccc(C(F)(F)F)cc3)c2O[C@H]1CN(C)S(=O)(=O)c1cccs1	NOMO-1 viab 88 (no result: PD-1 reversal)
C=C1CCC(O)/C(C)=C\CC(C(C)C)C(OC2OC(COC(C)=O)C(O)C(O)C2O)C1 (centres undefined)	none
CNc1cc(NC)c2ncnc3c2c1C(=O)c1ccccc1-3	none (no result: Shh pathway inh)
COc1ccc(NC(=O)Nc2ccc3c(c2)CC(=O)N([C@H](C)CO)C[C@H](C)[C@H](CN(C)Cc2ccc(Oc4ccccc4)cc2)O3)cc1	NOMO-1 viab inconclusive
O=S(=O)(Nc1nc2ccccc2nc1NCCc1ccccc1)c1ccc(Cl)cc1	Shh pathway inh 78
C[C@H](CO)N1C[C@H](C)[C@@H](CN(C)S(=O)(=O)c2ccccc2)Oc2c(NC(=O)CCCCCC(=O)Nc3ccccc3N)cccc2C1=O	none (no result: Shh pathway inh)
C=C1C(=O)O[C@H]2C[C@H](C)[C@@H]3CC(=O)C(C)=C3C[C@H]12	NOMO-1 viab 117
COc1ccc(CN(C)C[C@@H]2Oc3c(NC(=O)Nc4ccccc4)cccc3C(=O)N([C@H](C)CO)C[C@@H]2C)cc1	none
Cc1cc(OCc2nc3ccccc3s2)ccc1NC(=O)Nc1cccc(Cl)c1	NOMO-1 viab 107 (no result: Shh pathway inh, YB-1 expression, PD-1 reversal)
Cc1ccc(S(=O)(=O)N(C)C[C@H]2Oc3ccc(NC(=O)Nc4ccc(C(F)(F)F)cc4)cc3CC(=O)N([C@@H](C)CO)C[C@H]2C)cc1	NOMO-1 viab 111
C[C@@H]1CN([C@H](C)CO)C(=O)c2cccc(NC(=O)C3CCCCC3)c2O[C@@H]1CN(C)Cc1ccc(Cl)c(Cl)c1	none
O=C(COc1cc(O)c2c(=O)c3ccccc3oc2c1)c1cccc([N+](=O)[O-])c1	none (no result: Shh pathway inh, YB-1 expression)
COc1ccc(Cl)cc1N1CCN(CCNC(=O)Nc2ccccc2C)CC1	none (no result: Shh pathway inh, YB-1 expression, PD-1 reversal)
C[C@@H]1CN([C@@H](C)CO)C(=O)c2cc(NS(=O)(=O)c3ccc(Cl)cc3)ccc2O[C@H]1CN(C)Cc1ccc(Cl)c(Cl)c1	NOMO-1 viab 119
C[C@H](CO)N1C[C@H](C)[C@H](CN(C)Cc2ccc(Oc3ccccc3)cc2)Oc2ccc(NC(=O)Nc3ccc(F)cc3)cc2CC1=O	NOMO-1 viab 98.1
COc1cc(/C=C/C(=O)CC(=O)/C=C/c2ccc(O)c(OC)c2)ccc1O	NOMO-1 viab 107 (no result: PD-1 reversal)
COc1cc2cc(C)nc(Cc3cccc4ccccc34)c2cc1OC	NOMO-1 viab 86, Shh pathway inh inconclusive
Cc1ccc(C)c(NC(=O)COc2ccc(C(=O)Nc3ccccc3C)cc2)c1	none (no result: Shh pathway inh, YB-1 expression, PD-1 reversal)
COc1cc(NC(=O)COc2ccc3ccccc3c2Br)c(OC)cc1Cl	NOMO-1 viab 126 (no result: Shh pathway inh, YB-1 expression)
C[C@@H]1CN([C@H](C)CO)C(=O)c2cccc(NC(=O)Nc3ccc(F)cc3)c2O[C@@H]1CN(C)Cc1ccc(Cl)c(Cl)c1	none
O=C(COc1cc(O)c2c(=O)c3ccccc3oc2c1)c1ccc(Cl)cc1	NOMO-1 viab 117 (no result: Shh pathway inh, YB-1 expression)
Cn1c(SCC(=O)Nc2cccc(Br)c2)nnc1-c1ccccc1Cl	none (no result: Shh pathway inh, YB-1 expression)
CCN(CC)C(=S)SSC(=S)N(CC)CC	NOMO-1 viab 141
C[C@@H]1C[C@@H]2O[C@H]2/C=C/C=C\C(=O)Cc2c(Cl)c(O)cc(O)c2C(=O)O1	NOMO-1 viab 118
COc1cc([C@@H]2c3cc4c(cc3[C@@H](O[C@@H]3O[C@@H]5CO[C@@H](C)O[C@H]5[C@H](O)[C@H]3O)[C@H]3COC(=O)[C@H]23)OCO4)cc(OC)c1O	NOMO-1 viab 117 (no result: PD-1 reversal)
C[C@H](CO)N1C[C@H](C)[C@H](CN(C)Cc2ccc(Cl)c(Cl)c2)Oc2c(NC(=O)Nc3ccc(F)cc3)cccc2C1=O	NOMO-1 viab 98.9
COc1ccc(NC(=O)N(C)C[C@@H]2Oc3ccc(NC(=O)NC4CCCCC4)cc3CC(=O)N([C@H](C)CO)C[C@@H]2C)cc1	none
C[C@@H]1CN([C@H](C)CO)C(=O)c2cccc(NC(=O)Nc3ccc(C(F)(F)F)cc3)c2O[C@@H]1CN(C)S(=O)(=O)c1cccs1	NOMO-1 viab 101, Shh pathway inh inconclusive (no result: PD-1 reversal)
COc1ccc(NC(=O)CSc2nccc(C)n2)cc1	none (no result: Shh pathway inh, YB-1 expression, PD-1 reversal)
O=C(CC1Nc2cccc3cccc(c23)NC1=O)Nc1ccc([N+](=O)[O-])cc1 (centres undefined)	NOMO-1 viab 124 (no result: Shh pathway inh, YB-1 expression)
COc1ccc(CN(C)C[C@@H]2Oc3ccc(NS(=O)(=O)c4ccc(OC)cc4)cc3C(=O)N([C@@H](C)CO)C[C@@H]2C)cc1	none
